# Screening data (PubChem)
# Myeloid diff 2 – compounds promoting myeloid differentiation; AID 624256; 360,000 compounds, 1% hits; ER-HoxA9 myeloid progenitors, lysozyme-GFP differentiation, flow cytometry; calls only at 10 µM;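 active means normalized GFP-positive differentiation at or above the plate's own cutoff, the solvent-only control mean plus 3 SD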;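 further: cells exposed to compound for four days before flow analysis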
# IDE cell inh – cellular human IDE inhibition; P14735; 320,000 compounds, 0.41% hits; inhibition, % at 5.59 µM; AID 434962; HEK cells, FAbetaB cleavage, fluorescence polarization;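 active means percent inhibition above the average of all tested compounds plus 3 SD, set per screening campaign, cut at about 16% in these data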;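 further: IDE supplied by intact live HEK cells; FP after avidin binding of uncleaved biotin substrate so inhibition keeps polarization high; 0% = DMSO wells and 100% = 60 µM reference IDE inhibitor Ii1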
# Target sequence (P14735 whole entry, looked up): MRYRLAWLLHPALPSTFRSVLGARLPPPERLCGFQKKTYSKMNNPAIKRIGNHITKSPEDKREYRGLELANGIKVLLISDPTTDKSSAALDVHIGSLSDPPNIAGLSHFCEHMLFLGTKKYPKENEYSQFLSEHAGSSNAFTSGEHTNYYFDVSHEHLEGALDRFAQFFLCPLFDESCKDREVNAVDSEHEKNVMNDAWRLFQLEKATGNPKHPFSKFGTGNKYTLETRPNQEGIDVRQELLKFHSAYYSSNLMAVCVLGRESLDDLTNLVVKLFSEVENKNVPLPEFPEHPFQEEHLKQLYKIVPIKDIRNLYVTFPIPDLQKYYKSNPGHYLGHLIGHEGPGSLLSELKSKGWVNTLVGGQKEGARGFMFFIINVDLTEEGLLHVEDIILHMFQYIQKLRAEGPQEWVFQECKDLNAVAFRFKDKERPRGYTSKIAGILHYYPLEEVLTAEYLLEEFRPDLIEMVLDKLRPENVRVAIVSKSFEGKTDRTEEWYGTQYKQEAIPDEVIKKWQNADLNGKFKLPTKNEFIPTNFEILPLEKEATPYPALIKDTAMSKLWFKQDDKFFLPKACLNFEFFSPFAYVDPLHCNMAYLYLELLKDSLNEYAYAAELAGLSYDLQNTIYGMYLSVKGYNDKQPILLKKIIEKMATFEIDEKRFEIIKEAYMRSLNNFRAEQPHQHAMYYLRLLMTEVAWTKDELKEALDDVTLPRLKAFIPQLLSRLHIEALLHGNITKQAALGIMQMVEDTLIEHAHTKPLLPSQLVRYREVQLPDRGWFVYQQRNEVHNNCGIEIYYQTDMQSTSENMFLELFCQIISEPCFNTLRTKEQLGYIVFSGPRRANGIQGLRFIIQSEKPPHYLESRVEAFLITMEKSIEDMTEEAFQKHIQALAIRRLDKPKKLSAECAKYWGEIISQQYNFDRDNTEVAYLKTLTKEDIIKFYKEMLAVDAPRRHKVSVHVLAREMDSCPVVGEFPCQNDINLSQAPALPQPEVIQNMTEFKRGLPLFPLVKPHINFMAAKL
# CRFBP-R2 block – blocks CRF-induced signaling of the CRF-BP/CRF-R2 complex; 350,000 compounds, 0.59% hits; HEK293 CRF-R2/CRF-BP, CRF-induced calcium fluorescence; inhibition, % at 11.8 µM;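 active means inhibition of the ligand-induced calcium signal above about 50% at the single tested concentration, limit read from the data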
# CRFR2-BP ag – agonists of human CRF-binding protein/CRF-R2 receptor complex; activation, % at 13.2 µM; HEK293 CRF-R2/CRF-BP, calcium dye fluorescence (FLIPR); percent of saturating CRF peptide response; 350,000 compounds, 0.46% hits;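 active means activation of at least 50%, plus an integration ratio under a set limit after plate pattern correction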;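 further: plate controls were neutral control wells without compound for no effect and CRF at EC100 for full effect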
# TPT1 inh – C. albicans TPT1 enzyme inhibition; recombinant caTPT1, FP RNA substrate dephosphorylation; inhibition, % at 5 µM; 300,000 compounds, 0.81% hits; AID 1962;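 active means inhibition above the mean of all tested compounds plus 3 SD, set per screening campaign, cut at about 24% in these data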;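 further: plate controls were DMSO alone for no effect and ferristatin control at 100 nM for full effect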
# IDE cell activ – IDE (human) activation, cell-based. P14735. HEK cells, FAbeta-B cleavage, fluorescence polarization; 0% vehicle, 100% cell-free pure enzyme wells. activation, % at 5.96 µM. 340,000 compounds, 0.073% hits. AID 493087;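 active means activation above the mean of all tested compounds plus 3 SD, set per screening campaign, cut at about 17% in these data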
# IDE inh confirm – confirmation of human insulin-degrading enzyme inhibitors in cells; 1,200 compounds, 51% hits; shares compounds with IDE cell inh; inhibition, % at 5.59 µM; HEK cells, FAbetaB cleavage, fluorescence polarization;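 active means mean inhibition across triplicate wells above the cutoff set by the earlier primary insulin-degrading enzyme screen, cut at about 16% in these data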;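 further: 0% = DMSO wells and 100% = 60 µM reference IDE inhibitor Ii1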
# HEK cytotox – kills HEK cells in IDE inhibitor counter-screen. shares compounds with IDE cell inh. HEK293 cytotoxicity, ATP luminescence. inhibition, % at 5.59 µM. 1,200 compounds, 28% hits. AID 449730; in the data active means inhibition above about 22%;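 further: 0% = vehicle wells and 100% = reference cytotoxic drug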
# * = called active by the depositor; i = inactive; ? = inconclusive; nt = not tested or not shown. In the library only some 2.6% were active in any assay of this set; here they are far more common.
SMILES,Myeloid diff 2,IDE cell inh,CRFBP-R2 block,CRFR2-BP ag,TPT1 inh,IDE cell activ,IDE inh confirm,HEK cytotox
Cc1ccc2[nH]c3c(N4CCN(Cc5ccccc5)CC4)ncnc3c2c1,i,35.6*,-22.6,-3.6,5.8,-12.8,17.5*,40.5*
O=C(/C=C/Nc1ccc(Cc2ccc(N/C=C/C(=O)C(F)(F)F)cc2)cc1)C(F)(F)F,i,3.5,1.8,-1.5,10.6,1.6,nt,nt
CCOc1ccc(/C=N/NC(=O)c2nnn(-c3nonc3N)c2-c2ccc(OCC)cc2)cc1,i,21.5*,-141.1,-1.5,-3.8,4.2,4.2,7.0
CC(C)n1c(=O)c2ccccc2n1Cc1cn(-c2ccc(Cl)cc2)nn1,i,nt,nt,nt,nt,nt,nt,nt
O=C(/C=C/c1ccc(Cl)cc1)NC(=S)Nc1ccc(NC(=O)c2ccco2)cc1,?,43.4*,-23.9,0.2,1.0,-20.4,16.7*,77.4*
COc1ccc(-c2csc(NC(=O)C3CC(=O)N(Cc4ccco4)C3)n2)cc1 (stereo not given),i,2.2,-26.5,-0.3,5.4,1.2,nt,nt
CC1CCN(CCc2nc3cc(NC(=O)NC4CCCCC4)ccc3n2C)CC1,i,19.2*,13.4,-0.3,-1.7,-17.9,3.1,10.8
Cc1ccc2c(c1)NC(c1cccs1)C1=C(CC(C)(C)CC1=O)N2 (stereo not given),i,-5.7,9.3,-1.7,2.6,-1.3,nt,nt
COc1cc(/C=C2/SC(=Nc3ccc(O)cc3)NC2=O)ccc1O,i,35.4*,-3.9,21.1,20.5,-41.1,59.5*,59.4*
CCc1c(-c2ccccc2)ncn1Cc1cccc(-c2ccccc2)c1,i,nt,nt,nt,nt,nt,nt,nt
COc1ccc(OC)c(C2=NOC(C(=O)Nc3ccccc3SC)C2)c1 (stereo not given),i,0.4,-8.9,0.9,1.9,-3.3,nt,nt
Cc1c(Cc2ccccc2)c(=O)oc2cc(OCC(=O)NCC3CCC(C(=O)O)CC3)ccc12 (stereo not given),i,-7.1,-13.5,-1.4,-1.1,3.3,nt,nt
O=C(CNC(=O)c1sc2ccccc2c1Cl)NCc1cccnc1,i,18.8*,-3.9,-3.5,-3.6,-15.9,7.3,8.8
CC(=O)N/N=C/c1cc(C(C)C)cc(/C=N/NC(C)=O)c1O,i,22.6*,-47.5,92.1*,-56.1,-46.4,34.6*,3.7
COC(=O)[C@]12CCCCC=C1N(Cc1ccc(Cl)cc1Cl)C(=O)[C@H](CC(=O)N1CCSCC1)C2,i,nt,nt,nt,nt,nt,nt,nt
Cc1ccc(-c2cn3cccc(C)c3n2)cc1,i,nt,2.2,0.1,nt,-1.2,nt,nt
O=C(Nc1nnc(S(=O)(=O)N2CCCC2)s1)c1cccc([N+](=O)[O-])c1,?,-4.1,24.0,-0.3,-3.4,0.5,nt,nt
CCOC(=O)c1nn(-c2cccc(C)c2)c2nnc(Cc3ccc(C)cc3)c(=O)n12,i,2.8,10.5,-0.9,-1.4,6.0,nt,nt
S=C(Nc1ccccc1)Nc1nc2ccccc2n1CCOc1ccc(Br)cc1,i,25.6*,-25.5,1.2,-1.1,-10.7,8.6,9.9
CCCCN(C(=O)c1cccc(S(=O)(=O)N2CCCCC2)c1)C1CCS(=O)(=O)C1 (stereo not given),i,-1.8,-21.5,21.8,1.2,1.4,nt,nt
OC1(c2cccc(C(F)(F)F)c2)CCN(c2ncnc3c2[nH]c2ccccc23)CC1,i,19.4*,-35.5,2.9,1.5,-10.4,7.3,34.5*
CCCCCN(C(=O)CCC(=O)OCC(=O)c1ccc(C(C)CC)cc1)c1c(N)n(CCCC)c(=O)[nH]c1=O (stereo not given),i,17.0*,14.2,0.0,2.2,-4.1,10.1,13.4
O=C(CSc1nnnn1-c1ccc(F)cc1)Nc1ccccc1F,i,nt,15.9,-0.8,nt,2.4,nt,nt
c1ccc(CN2CCN(c3ncnc4c3[nH]c3ccccc34)CC2)cc1,i,33.1*,-18.1,-1.5,-0.8,-2.3,17.9*,57.9*
CCOc1ccc(N=C(/C(C(=O)C(=O)N2CCOCC2)=C(\O)c2ccccc2)c2ccccc2)cc1,i,-3.3,-12.8,1.5,1.6,4.4,nt,nt
Cc1ccc(-c2cc(C(=O)Nc3ccc(S(=O)(=O)Nc4ncccn4)cc3)[nH]n2)c(O)c1C,i,31.3*,-10.1,-0.4,2.5,-26.3,20.3*,9.7
